Test results published in the supplement of paper PMC10849652.
Of roughly 7,900 targets only a part is listed; those with a hit were picked by preference. About 0.6% of all pairs of compound and target were hits.

Each target was assayed with C1=CC2=C(C=CC(=C2)/C=C\3/C(=O)NC(=NCC4=CC=CS4)S3)N=C1 (assay: log2 fold change, soluble protein after heating vs DMSO (PISA); higher = thermal stabilisation; K562 cells, 10 uM, 30 min; active = over 0.2 and 3.5 SD of the protein, either way, in both replicates (recomputed)).
Outline: (§1)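 Values are thermal stability changes relative to control samples and are taken from duplicates. They are stated as log2 fold changes. Before quantification by TMTpro 16plex LC-MS/MS with equalised channel sums, K562 cells at 2×10^6 cells/mL were treated with 10 μM compound for 30 min, heated in aliquots for 3 min across 48°C-58°C, pooled, extracted in PBS with 0.5% NP-40 at 4°C, and centrifuged at 21,000xg for 90 min to give the soluble supernatant.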

UniProt Q9BUP3, sequence (Q9BUP3 whole entry, looked up): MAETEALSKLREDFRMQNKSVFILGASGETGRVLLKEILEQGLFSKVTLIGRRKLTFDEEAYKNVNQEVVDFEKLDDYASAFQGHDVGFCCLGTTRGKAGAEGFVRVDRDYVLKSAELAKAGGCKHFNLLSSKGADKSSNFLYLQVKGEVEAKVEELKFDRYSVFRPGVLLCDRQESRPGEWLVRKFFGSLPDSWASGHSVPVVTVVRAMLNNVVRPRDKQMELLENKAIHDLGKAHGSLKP
UniProt P29084, sequence (P29084 whole entry, looked up): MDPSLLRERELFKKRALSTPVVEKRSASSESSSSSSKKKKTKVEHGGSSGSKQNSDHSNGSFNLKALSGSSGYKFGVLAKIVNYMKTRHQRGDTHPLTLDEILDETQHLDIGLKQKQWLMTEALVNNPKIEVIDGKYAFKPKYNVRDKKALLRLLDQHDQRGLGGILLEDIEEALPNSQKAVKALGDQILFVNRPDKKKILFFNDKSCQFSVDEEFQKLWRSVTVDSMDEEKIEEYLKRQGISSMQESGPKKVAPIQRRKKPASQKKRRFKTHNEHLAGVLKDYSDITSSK
UniProt P49448, sequence (P49448 whole entry, looked up): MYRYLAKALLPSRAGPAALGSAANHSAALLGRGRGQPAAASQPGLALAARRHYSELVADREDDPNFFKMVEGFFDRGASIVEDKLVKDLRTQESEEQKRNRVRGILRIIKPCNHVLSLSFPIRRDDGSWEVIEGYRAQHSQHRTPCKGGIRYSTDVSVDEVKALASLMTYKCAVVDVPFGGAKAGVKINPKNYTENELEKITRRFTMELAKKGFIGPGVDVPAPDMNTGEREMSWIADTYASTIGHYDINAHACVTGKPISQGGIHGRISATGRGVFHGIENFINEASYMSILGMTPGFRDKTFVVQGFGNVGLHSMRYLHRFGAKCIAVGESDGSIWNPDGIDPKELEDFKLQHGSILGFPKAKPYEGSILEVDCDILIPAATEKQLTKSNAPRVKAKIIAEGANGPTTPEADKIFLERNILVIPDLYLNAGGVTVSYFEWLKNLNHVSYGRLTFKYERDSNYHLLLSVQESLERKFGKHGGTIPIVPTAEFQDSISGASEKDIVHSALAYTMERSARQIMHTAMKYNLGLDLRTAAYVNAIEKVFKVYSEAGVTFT
UniProt Q92538, sequence (Q92538 whole entry, looked up): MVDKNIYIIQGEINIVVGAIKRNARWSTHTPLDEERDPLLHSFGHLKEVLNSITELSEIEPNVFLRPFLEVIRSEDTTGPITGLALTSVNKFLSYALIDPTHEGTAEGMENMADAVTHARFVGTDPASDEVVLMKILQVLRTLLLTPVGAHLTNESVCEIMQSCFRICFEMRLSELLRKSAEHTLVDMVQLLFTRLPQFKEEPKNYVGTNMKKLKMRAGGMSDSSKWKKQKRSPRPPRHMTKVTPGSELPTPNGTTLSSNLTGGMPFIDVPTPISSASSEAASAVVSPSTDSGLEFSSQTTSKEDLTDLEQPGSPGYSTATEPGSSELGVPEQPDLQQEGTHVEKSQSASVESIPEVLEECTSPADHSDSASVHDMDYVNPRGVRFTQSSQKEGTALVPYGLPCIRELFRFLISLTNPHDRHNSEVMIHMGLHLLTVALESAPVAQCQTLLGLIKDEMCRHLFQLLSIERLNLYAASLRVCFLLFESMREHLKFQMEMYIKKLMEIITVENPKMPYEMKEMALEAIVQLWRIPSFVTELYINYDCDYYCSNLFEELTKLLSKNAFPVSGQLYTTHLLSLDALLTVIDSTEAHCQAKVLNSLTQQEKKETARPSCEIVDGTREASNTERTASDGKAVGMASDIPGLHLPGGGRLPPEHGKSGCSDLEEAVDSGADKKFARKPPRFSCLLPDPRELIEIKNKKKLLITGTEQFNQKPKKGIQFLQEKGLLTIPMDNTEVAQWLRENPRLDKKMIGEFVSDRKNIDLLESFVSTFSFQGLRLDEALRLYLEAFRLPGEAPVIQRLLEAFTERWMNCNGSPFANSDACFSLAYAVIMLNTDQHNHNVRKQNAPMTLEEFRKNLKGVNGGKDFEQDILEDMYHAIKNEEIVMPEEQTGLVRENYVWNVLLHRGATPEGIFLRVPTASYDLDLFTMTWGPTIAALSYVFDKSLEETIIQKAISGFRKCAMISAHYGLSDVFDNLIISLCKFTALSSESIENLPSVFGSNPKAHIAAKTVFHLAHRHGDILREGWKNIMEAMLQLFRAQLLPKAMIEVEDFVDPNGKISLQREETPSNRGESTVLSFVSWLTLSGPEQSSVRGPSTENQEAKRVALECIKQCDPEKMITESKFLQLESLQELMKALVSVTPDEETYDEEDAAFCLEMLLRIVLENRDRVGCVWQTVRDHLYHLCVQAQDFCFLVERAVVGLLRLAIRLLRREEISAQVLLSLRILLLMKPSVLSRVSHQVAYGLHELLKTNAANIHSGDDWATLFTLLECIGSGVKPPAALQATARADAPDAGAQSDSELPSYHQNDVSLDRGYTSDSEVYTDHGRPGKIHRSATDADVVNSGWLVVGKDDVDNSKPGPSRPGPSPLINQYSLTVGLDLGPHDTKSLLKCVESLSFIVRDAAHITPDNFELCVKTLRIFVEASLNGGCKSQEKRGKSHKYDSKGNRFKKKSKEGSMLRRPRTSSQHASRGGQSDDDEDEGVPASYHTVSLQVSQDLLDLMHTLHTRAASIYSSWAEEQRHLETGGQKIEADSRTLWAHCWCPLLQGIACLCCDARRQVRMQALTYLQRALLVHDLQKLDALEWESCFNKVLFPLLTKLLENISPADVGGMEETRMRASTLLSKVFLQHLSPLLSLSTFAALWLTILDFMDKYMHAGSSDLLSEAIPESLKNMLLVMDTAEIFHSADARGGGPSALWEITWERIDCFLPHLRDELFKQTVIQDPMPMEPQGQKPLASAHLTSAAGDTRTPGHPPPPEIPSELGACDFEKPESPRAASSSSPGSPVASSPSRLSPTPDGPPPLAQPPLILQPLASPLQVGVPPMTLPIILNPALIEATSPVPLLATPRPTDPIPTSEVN
UniProt O94925, sequence (O94925 whole entry, looked up): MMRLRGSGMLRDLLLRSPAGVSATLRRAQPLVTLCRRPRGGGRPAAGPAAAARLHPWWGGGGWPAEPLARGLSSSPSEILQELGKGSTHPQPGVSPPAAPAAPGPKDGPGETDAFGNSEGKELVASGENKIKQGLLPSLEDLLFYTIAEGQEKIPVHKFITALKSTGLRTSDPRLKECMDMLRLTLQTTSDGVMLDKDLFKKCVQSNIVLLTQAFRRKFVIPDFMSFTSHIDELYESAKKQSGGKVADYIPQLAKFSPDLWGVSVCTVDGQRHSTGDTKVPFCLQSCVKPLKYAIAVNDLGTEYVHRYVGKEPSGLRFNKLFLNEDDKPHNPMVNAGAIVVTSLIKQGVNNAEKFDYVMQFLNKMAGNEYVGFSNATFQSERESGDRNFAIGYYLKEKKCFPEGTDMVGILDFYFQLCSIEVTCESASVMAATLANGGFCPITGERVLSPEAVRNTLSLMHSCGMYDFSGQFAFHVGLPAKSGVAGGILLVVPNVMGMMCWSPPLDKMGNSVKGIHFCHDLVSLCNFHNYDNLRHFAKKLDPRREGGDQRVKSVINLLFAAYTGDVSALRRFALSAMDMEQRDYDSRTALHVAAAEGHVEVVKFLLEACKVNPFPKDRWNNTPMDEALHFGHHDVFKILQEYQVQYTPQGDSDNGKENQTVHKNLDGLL
UniProt Q10472, sequence (Q10472 whole entry, looked up): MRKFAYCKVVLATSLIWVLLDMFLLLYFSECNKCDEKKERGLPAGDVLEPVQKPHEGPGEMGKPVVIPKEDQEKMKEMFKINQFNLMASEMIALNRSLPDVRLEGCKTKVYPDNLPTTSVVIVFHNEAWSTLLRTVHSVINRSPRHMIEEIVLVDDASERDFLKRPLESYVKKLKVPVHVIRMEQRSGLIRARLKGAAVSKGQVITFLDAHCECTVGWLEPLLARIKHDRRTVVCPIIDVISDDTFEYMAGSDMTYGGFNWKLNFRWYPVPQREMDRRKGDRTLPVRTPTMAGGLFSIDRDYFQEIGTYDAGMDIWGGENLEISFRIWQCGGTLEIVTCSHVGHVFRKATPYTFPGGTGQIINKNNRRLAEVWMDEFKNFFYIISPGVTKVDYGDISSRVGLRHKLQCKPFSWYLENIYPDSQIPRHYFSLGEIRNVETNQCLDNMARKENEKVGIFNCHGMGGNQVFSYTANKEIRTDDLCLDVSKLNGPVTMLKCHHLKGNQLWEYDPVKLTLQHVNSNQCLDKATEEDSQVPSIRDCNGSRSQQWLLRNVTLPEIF
UniProt O95363, sequence (O95363 whole entry, looked up): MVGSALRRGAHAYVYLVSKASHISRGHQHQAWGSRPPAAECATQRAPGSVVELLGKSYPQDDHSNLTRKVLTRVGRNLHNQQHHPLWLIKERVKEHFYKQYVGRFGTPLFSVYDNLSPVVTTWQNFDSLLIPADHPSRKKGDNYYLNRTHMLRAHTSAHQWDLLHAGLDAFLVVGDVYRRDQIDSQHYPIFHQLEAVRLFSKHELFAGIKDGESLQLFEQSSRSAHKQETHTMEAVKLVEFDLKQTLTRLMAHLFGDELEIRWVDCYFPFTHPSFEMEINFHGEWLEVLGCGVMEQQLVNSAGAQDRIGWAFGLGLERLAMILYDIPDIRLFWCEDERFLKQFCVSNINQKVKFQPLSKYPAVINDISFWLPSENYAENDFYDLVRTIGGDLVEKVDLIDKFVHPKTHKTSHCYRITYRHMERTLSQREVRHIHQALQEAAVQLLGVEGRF
UniProt O60725, sequence (O60725 whole entry, looked up): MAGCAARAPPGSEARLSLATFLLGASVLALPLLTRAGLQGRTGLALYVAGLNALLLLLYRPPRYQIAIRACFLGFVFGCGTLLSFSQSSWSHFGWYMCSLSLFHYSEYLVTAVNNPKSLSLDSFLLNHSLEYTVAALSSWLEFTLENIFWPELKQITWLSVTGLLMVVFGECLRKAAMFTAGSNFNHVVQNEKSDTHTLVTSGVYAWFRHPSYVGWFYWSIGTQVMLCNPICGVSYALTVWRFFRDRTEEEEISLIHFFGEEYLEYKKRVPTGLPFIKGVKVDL

log2 fold change, inactive:
GBF1 (UniProt Q92538) 0.075
GABARAPL1 isoform 2 (UniProt Q9H0R8) 0.074
GPX4 (UniProt P36969) -0.007
HIP1 (UniProt O00291) 0.018
HNRNPUL1 (UniProt Q9BUJ2) 0.001
HIKESHI (UniProt Q53FT3) 0.073
FEN1 (UniProt P39748) 0.172
GLCCI1 (UniProt Q86VQ1) 0.091
GID4 (UniProt Q8IVV7) -0.046
GTF2E2 (UniProt P29084) 0.09
FUT8 (UniProt Q9BYC5) -0.145
HDHD2 (UniProt Q9H0R4) 0.013
HTATIP2 isoform 3 (UniProt Q9BUP3) -0.143
GTPBP6 (UniProt O43824) 0.041
FASTKD1 (UniProt Q53R41) -0.072
GLB1 (UniProt P16278) 0.018
IFITM3 (UniProt Q01628) -0.041
GDE1 (UniProt Q9NZC3) -0.047
GLS isoform 3 (UniProt O94925) 0.027
H2AFX (UniProt P16104) 0.014
GLUD2 (UniProt P49448) 0.003
HSD17B12 (UniProt Q53GQ0) 0.025
HK2 (UniProt P52789) 0.028
GYS1 (UniProt P13807) -0.071
FARS2 (UniProt O95363) -0.03
HDGFL2 (UniProt Q7Z4V5) -0.046
GSTM4 (UniProt Q03013) -0.038
ICMT (UniProt O60725) 0.214
ICAM1 (UniProt P05362) -0.005
HIST2H3A (UniProt Q71DI3) 0.011
IFT80 isoform 3 (UniProt Q9P2H3) 0.042
GALNT1 (UniProt Q10472) 0.031
GLRX3 (UniProt O76003) 0.011
GLUD1 (UniProt P00367) 0.039
HOMER1 (UniProt Q86YM7) 0.021

What follows are targets tested with C1=CC2=NC=CN=C2C=C1/C=C/3\C(=O)NC(=O)S3 in the same assay as above.
Outline: as §1

log2 fold change, inactive:
GBF1 (UniProt Q92538) 0.028
GABARAPL1 isoform 2 (UniProt Q9H0R8) -0.033
GPX4 (UniProt P36969) 0.006
HIP1 (UniProt O00291) -0.056
HNRNPUL1 (UniProt Q9BUJ2) -0.01
HIKESHI (UniProt Q53FT3) 0.02
FEN1 (UniProt P39748) 0.003
GLCCI1 (UniProt Q86VQ1) 0.023
GID4 (UniProt Q8IVV7) 0.003
GTF2E2 (UniProt P29084) 0.003
FUT8 (UniProt Q9BYC5) -0.055
HDHD2 (UniProt Q9H0R4) 0.046
HTATIP2 isoform 3 (UniProt Q9BUP3) 0.005
GTPBP6 (UniProt O43824) 0.066
FASTKD1 (UniProt Q53R41) -0.033
GLB1 (UniProt P16278) -0.028
IFITM3 (UniProt Q01628) 0.058
GDE1 (UniProt Q9NZC3) 0.05
GLS isoform 3 (UniProt O94925) 0.004
H2AFX (UniProt P16104) 0.274
GLUD2 (UniProt P49448) -0.011
HSD17B12 (UniProt Q53GQ0) -0.012
HK2 (UniProt P52789) -0.015
GYS1 (UniProt P13807) -0.003
FARS2 (UniProt O95363) -0.018
HDGFL2 (UniProt Q7Z4V5) 0.048
GSTM4 (UniProt Q03013) 0.268
ICMT (UniProt O60725) -0.064
ICAM1 (UniProt P05362) -0.033
HIST2H3A (UniProt Q71DI3) 0.221
IFT80 isoform 3 (UniProt Q9P2H3) -0.011
GALNT1 (UniProt Q10472) 0.006
GLRX3 (UniProt O76003) 0.006
GLUD1 (UniProt P00367) -0.018
HOMER1 (UniProt Q86YM7) 0.074
